Drawing on PubChem BioAssay (EPA / NIEHS), this text covers AC50 and outcome for 39 compounds.

Some structures have more than one record in an assay (separate samples or runs), and their calls can disagree. Calls of active or inactive are those of the source. Rule for the calls: active = hit-call score of the fitted dose curve at least 0.9, where 1 is the maximum; inactive = score below 0.9.

Read-out in this test: Tumor necrosis factor receptor 1 (TNFRSF1A), TNFRSF1A (gene 7132)
Briefly: LTEA_HepaRG_TNFRSF1A: Life Technologies and Expression Analysis (LTEA) Assay for Tumor necrosis factor receptor 1 (TNFRSF1A) using HepaRG (AID 2283535). The conditions noted are these: mRNA level, 48 h; actives raise or lower the signal. As to the method: LTEA_HepaRG is a cell based, multiplexed-readout assay that uses HepaRG, a human liver cell line, with measurements taken at 48 hours after chemical dosing on a 96-well plate.LTEA_HepaRG_TNFRSF1A is one of 102 assay component(s) measured in the LTEA HepaRG cell culture assay. It is a marker of Cell proliferation, survival, death.Data from the assay component LTEA_HepaRG_TNFRSF1A was analyzed into 1 endpoint. This assay endpoint, LTEA_HepaRG_TNFRSF1A, was analyzed with bidirectional fitting relative to DMSO as the negative control and baseline of activity. Using a type of inducible reporter, measures of mRNA induction for gain or loss-of-signal activity can be used to understand regulation of transcription factor activity. To generalize the intended target to other relatable targets, this assay endpoint is annotated to the cytokine receptor intended target family, where the subfamily is TNF receptor.
A total of 1060 chemcials from the ToxCast library were tested in eight-point concentration-response experiments. Cell culture and cytotoxicity assays were conducted at Thermo Fisher Scientific's Custom Services facility (Madison, WI). A single lot of human HepaRG cells (Thermo Fisher Scientific, Frederick, MD) was used for the cell culture experiments. 96-well format collagen type I coated plates of human HepaRG cells were prepared using established methods. Briefly, cryopreserved HepaRG cells were thawed, plated at a density of approximately 100,000 cells/well in HepaRG Thaw, Plate, and General Purpose media (HPRG770, Thermo Fisher Scientific), and incubated for 48 hours. 0.5% DMSO was selected as vehicle control to balance the requisite need of DMSO in HepaRG cultures to maintain differentiation (for example, baseline metabolism, proportions of hepatocytes vs. cholangiocytes), while enabling further hepatic receptor pathway activation (for example, PXR and CAR) in response to chemical exposure. 48 hours after plating, the culture medium was replaced with HepaRG Serum-Free Incudtion Media. Cells were exposed to each test chemical in duplicate and maintained in CO2 incubators for another 48 hours. Chemical plates were thawed to room temperature and 200x concentrations of treatment groups were prepared. 8-point conentration-reponse curves were made with the highest exposure at 100 uM, followed by half-log dilutions, all in 0.5% DMSO. Each test plate contained variouse controls, induction positive controls (1mM phenobarbital), cytotoxicity positive controls ([…] aflatoxin B1), vehicle controls (0.5% DMSO), and total lysis controls (0.5% DMSO). Cell morphology images were taken using an Essen IncuCyte FLR automated microscope, with six 96-well plates imaged in about 24 minutes. Images were captured and exported and JPEG files. Spent culture media was transfered to black-well plates for the LDH assay, and remaining media was sorted at -80 C for later use. Cells were treated with RLT buffer and frozen until shipped for gene expression analysis. Total RNA was isolated from the cell suspension in 75 uL of Buffer RLT (Qiagen, Germantown, MD 20874) by Quintiles/Expression Analysis (Durham, NC) using a custom isolation procedure. Total RNA from each plate well was transferred to a preamplification plate. Fluidigm's 96.96 Dynamic ArrayTM (Fluidigm, Amsterdam, the Netherlands) technology was used for gene expression analyses by quantitative reverse transcription polymerase chain reaction (qRT-PCR, performed by Quintiles/Expression Analysis, Durham, NC)89. Standard TaqManTM Assays (Applied Biosystems/ThermoFisher Scientific, Foster City, CA) were used to assess the expression of 93 genes selected based on their selectivity and sensitivity to important hepatic receptors known to be modulated by environmental chemicals; importance in human hepatocyte functionality; and hepatotoxicity. […]
For `Oc1cc(Cl)ccc1Oc1ccc(Cl)cc1Cl`, the AC50 was 10.1 µM (active) and the outcome was inactive.
Take `CNC(=O)CSP(=S)(OC)OC`: the outcome was inactive.
The same measure, in the same setting: next, `CCOCN(C(=O)CCl)c1c(C)cccc1CC`: “inactive”; `CN1CSC(=S)N(C)C1`: “inactive”; `CCN(CC)C(=O)SCc1ccc(Cl)cc1`: “inactive”.
Take `ClC1C(Cl)C(Cl)C(Cl)C(Cl)C1Cl` (stereo not given): the call was inactive.
Consider `O=[N+]([O-])/N=C1\NCCN1Cc1ccc(Cl)nc1`, for which the AC50 is 28.1 µM (active).
For the compound `CC(C)(C)C(O)/C(=C\c1ccc(Cl)cc1Cl)n1cncn1` (stereo not given), the compound was classed as inactive.
In the case of `OCCOc1ccccc1`, the compound was called inactive.
For the compound `CCC(C)(C)C(=O)OC1=C(c2ccc(Cl)cc2Cl)C(=O)OC12CCCCC2`, the call was inactive.
On the same count and under the same terms, next, `C[C@H]1[C@H](c2ccc(Cl)cc2)SC(=O)N1C(=O)NC1CCCCC1`: “inactive”; `O=C(O)CCCOc1ccc(Cl)cc1Cl`: “inactive”.
As for `CCOC1Oc2ccc(OS(C)(=O)=O)cc2C1(C)C` (stereo not given), the call was inactive.
Turning to `CCCN(CCOc1c(Cl)cc(Cl)cc1Cl)C(=O)n1ccnc1`, the call was inactive.
On the same count and under the same terms, next, `COP(=O)(OC)OC=C(Cl)Cl`: “inactive”; `O=C1c2ccccc2C(=O)N1SC(Cl)(Cl)Cl`: “inactive”; `O=C(NC(=O)c1c(F)cccc1F)Nc1ccc(OC(F)(F)C(F)OC(F)(F)F)c(Cl)c1` (stereo not given): “inactive”.
Turning to `CC1(c2ccc(Oc3ccccc3)cc2)OC(=O)N(Nc2ccccc2)C1=O` (stereo not given), the compound was called inactive.
On the same count and under the same terms, next, `CCCN(CCC)c1c([N+](=O)[O-])cc(C(F)(F)F)cc1[N+](=O)[O-]`: “inactive”; `CNC(=O)Oc1cccc(N=CN(C)C)c1`: “inactive”; `O=C(O)COc1ccc(Cl)cc1Cl`: “inactive”.
The same measure, in the same setting: next, `CCC(C)Nc1c([N+](=O)[O-])cc(C(C)(C)C)cc1[N+](=O)[O-]` (stereo not given): “inactive”; `CNC(=O)/C=C(\C)OP(=O)(OC)OC`: “inactive”; `Clc1ccccc1-c1nnc(-c2ccccc2Cl)nn1`: “inactive”.
The same measure, in the same setting: next, `O=S(=O)(O)C(F)(F)C(F)(F)C(F)(F)C(F)(F)C(F)(F)C(F)(F)C(F)(F)C(F)(F)F`: “inactive”; `Oc1ccc(Cl)cc1Cc1ccccc1`: “inactive”; `N#Cc1c(Cl)c(Cl)c(Cl)c(C#N)c1Cl`: “inactive”.
In the case of `CC[C@H](C)[C@H]1O[C@]2(C=C[C@@H]1C)C[C@@H]1C[C@@H](C/C=C(\C)[C@@H](O[C@H]3C[C@H](OC)[C@@H](O[C@H]4C[C@H](OC)[C@@H](O)[C@H](C)O4)[C@H](C)O3)[C@@H](C)/C=C/C=C3\CO[C@@H]4[C@H](O)C(C)=C[C@@H](C(=O)O1)[C@]34O)O2` (tested in a mixture with another compound), the AC50 is 51.4 µM (active).
Consider `CCc1ccc(C(=O)NN(C(=O)c2cc(C)cc(C)c2)C(C)(C)C)cc1`, for which the call was inactive.
Still for that read-out and setting: next, `O=[N+]([O-])c1c(Cl)c(Cl)c(Cl)c(Cl)c1Cl`: “inactive”.
Same read-out and setting: next, `Cc1[nH]c(=O)n(C(C)(C)C)c(=O)c1Cl`: “inactive”; `COc1nn(CSP(=S)(OC)OC)c(=O)s1`: “inactive”; `CC(C)(C)C(O)C(Oc1ccc(Cl)cc1)n1cncn1` (stereo not given): “inactive”.
`O=C(O)C(F)(F)C(F)(F)C(F)(F)C(F)(F)C(F)(F)C(F)(F)C(F)(F)F`: the result was inactive.
The same measure, in the same setting: next, `COP(=S)(OC)Oc1ccc(SC)c(C)c1`: “inactive”; `N#CN`: “inactive”; `COP(=S)(OC)Oc1ccc([N+](=O)[O-])cc1`: “inactive”.
As to `CC1(C)C(C=C(Cl)Cl)C1C(=O)OC(C#N)c1ccc(F)c(Oc2ccccc2)c1` (stereo not given), the compound was called inactive.
On to `CCC(C)(NC(=O)c1cc(Cl)c(C)c(Cl)c1)C(=O)CCl` (stereo not given), for which the AC50 is 90.6 µM (active).
